D1 PAM: enhances dopamine response at the human D1 receptor | P21728 | HEK293 TREx D1 cells, calcium flux, dopamine EC20 potentiation | potentiation, % at 10 µM | 360,000 tested, 0.036% active; in the data active = potentiation above about 30%; also: 0% is about no effect
D1 agonist: agonists of human D1 dopamine receptor; P21728; activation, % at 2 µM; HEK293 T-REx D1 cells, calcium flux, agonist mode; 360,000 tested, 1% active; in the data active = activation above about 30%; also: 0% is about no effect
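Tetracycline-induced HEK293 TREx D1 cells, force-coupled to calcium signalling, were dye-loaded with a no-wash calcium kit. Compound was pin-added after a 10 s baseline. Fluorescence was read kinetically at 1 cycle/s for 180 s, with calcium rises flagged as agonism.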
D3 ag: D3 dopamine receptor (human) agonism; P35462; D3R DiscoveRx beta-arrestin cells, luminescence, 90 min; max activation, %; 410,000 tested, 0.58% active; in the data active = max activation above about 30%; also: 0% is about no effect
Target sequence (P35462 whole entry, looked up): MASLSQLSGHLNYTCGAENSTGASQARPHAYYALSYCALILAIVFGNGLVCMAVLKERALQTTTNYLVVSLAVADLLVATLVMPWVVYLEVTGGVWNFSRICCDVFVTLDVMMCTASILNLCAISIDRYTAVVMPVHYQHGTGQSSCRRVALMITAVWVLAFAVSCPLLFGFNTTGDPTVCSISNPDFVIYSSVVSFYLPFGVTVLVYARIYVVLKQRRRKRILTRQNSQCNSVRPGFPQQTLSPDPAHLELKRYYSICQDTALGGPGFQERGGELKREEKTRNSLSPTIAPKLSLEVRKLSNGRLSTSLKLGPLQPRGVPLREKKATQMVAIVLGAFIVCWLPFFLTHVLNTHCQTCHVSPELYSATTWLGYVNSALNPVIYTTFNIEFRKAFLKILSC
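Agonist-mode cell screen: cells plated at 1500/well and incubated overnight at 37 °C, then exposed to library compounds for 90 min at 37 °C. Detection reagent was added for 30–60 min at room temperature, and luminescence was read.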
D1 antagonist: antagonists of human D1 dopamine receptor. P21728. activity change, negative = inhibition, % at 10 µM. HEK293 TREx D1 cells, calcium flux, dopamine EC80; stronger effect = lower value. 360,000 tested, 3.2% active. AID 504652; in the data active = activity change below about -30%; also: % is scaled to controls: 0 for no effect and ±100 for the full control effect
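Calcium flux readout: force-coupled, inducible Hek293 Trex D1 line, cells induced overnight at 30 C with tetracycline, dye-loaded 30–90 min at RT. Antagonism scored against EC80 dopamine challenge given 180 s after compound.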
DRD3 antagonist: antagonists of human D3 dopamine receptor | P35462 | D3R cells, DiscoveRx beta-arrestin luminescence, antagonist mode; stronger effect = lower value | max response, negative = inhibition, % | 360,000 tested, 2.5% active; in the data active = max response below about -50%; inconclusive = no clear call, values can overlap the other calls; also: % is scaled to controls: 0 for no effect and ±100 for the full control effect
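Cells expressing the human receptor were seeded at 1500 cells/well, incubated overnight at 37 degrees C in 5% CO2, then exposed to library compounds with dopamine controls for 90 minutes at 37 degrees C before luminescent detection.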
An asterisk follows results filed as active; ? = inconclusive; · = no result shown; ! = repeats disagree. Compounds with a hit are over-represented: about 6% of the library has one in this group of screens.

SMILES | D1 PAM | D1 agonist | D3 ag | D1 antagonist | DRD3 antagonist
CC(C)OC(=O)c1cc(NC(=S)Nc2ccc([N+](=O)[O-])cc2)cc(C(=O)OC(C)C)c1 | -2.5 | 2.0 | 3.4 | 4.7 | -62.6*
Cc1ccc(S(=O)(=O)NCCC(=O)N2CCN(c3cccc(Cl)c3)CC2)cc1C | 3.4 | 6.2 | -1.9 | -30.3* | 1.8
CCOC(=O)c1c(C)[nH]c(C)c1S(=O)(=O)N(C)CC(=O)NCc1ccc(Cl)cc1 | -6.2 | 1.8 | -22.5 | -26.2 | ·
CCN(CC)CCSc1nnc2c3ccccc3n(CCc3ccccc3)c2n1 | 1.3 | -1.4 | -1.6 | 12.9 | -79.2*
Cc1cc(C)cc(C(=O)NC(=S)Nc2ccc(-c3cc4ccccc4oc3=O)cc2)c1 | -10.5 | -0.2 | 1.2 | -57.0* | 11.1
CCN1CCCC1CNC(=O)c1cc(NC(C)=O)c(N(C)C)cc1OC (stereo not drawn) | -11.1 | 2.3 | -8.5 | -9.6 | -88.4*
CC(C)c1ccccc1NC(=O)CNCCOc1ccccc1F | -1.7 | 0.2 | 43.9* | -11.2 | ?
O=C(c1ccco1)N1CCN(CCOc2ccc(F)cc2)CC1 | 0.7 | 7.3 | 20.4 | 2.2 | -11.5
O=C(CN1CCN(Cc2ccccc2)CC1)Nc1ccc2c(c1)CCC2 | 9.6 | 4.7 | -16.1 | -6.6 | -19.7
O=C1CC(c2ccccc2)Cc2[nH]c(=O)c(-c3nc(-c4ccc(F)cc4)cs3)cc21 (stereo not drawn) | 0.1 | 3.3 | -23.1 | 6.0 | ·
CCc1ccc(-n2nc(C)c3c(C)cc(=O)n(CC(=O)Nc4ccc(C(C)=O)cc4)c32)cc1 | -0.6 | 0.6 | -6.3 | 2.7 | ·
CCN1CCN(c2ncnc3c2c(-c2ccccc2)cn3-c2ccc(F)cc2)CC1 | -7.5 | 3.2 | -20.5 | -3.6 | -55.4*
COc1ccc(N(C)S(=O)(=O)c2cccc(C(=O)NC3CCC(C)CC3)c2)cc1 (stereo not drawn) | 4.5 | 1.9 | 4.0 | -10.0 | -2.5
O=C(NCc1ccccn1)Nc1ccc(Cl)c(Cl)c1 | -0.3 | 1.0 | -0.6 | -12.7 | -15.0
Cc1c(Cl)cccc1N=Cc1ccc([N+](=O)[O-])s1 | 3.6 | 1.4 | -29.3 | -24.1 | -50.8*
O=C(c1ccco1)N1CCN(CCCCOc2cccc3ccccc23)CC1 | -2.5 | 1.6 | 37.6* | -19.9 | ?
Cc1c(C(=O)N2CCCCC2)oc2ccccc12 | · | · | -13.5 | · | 1.3
O=C(NC1CCN(CCc2c[nH]c3ccccc23)CC1)c1ccccc1 | -17.8 | 67.3* | -20.4 | -83.0* | -102.5*
CCC1CN(C(=O)Nc2cccc3c2CCCC3)c2cc(C)ccc2O1 (stereo not drawn) | -1.6 | 0.1 | 1.2 | -59.9* | ·
NCc1ccccc1CC(=O)N[C@@H]1C(=O)N2C(C(=O)O)=C(CSc3nnnn3CC(=O)O)CS[C@H]12 | · | · | 6.6 | · | ·
O=C(Nc1ccc(F)cc1)C1CCN(S(=O)(=O)c2ccc3c(c2)CCCN3C(=O)C2CCC2)CC1 | -6.5 | 0.4 | -7.5 | -22.5 | ·
CNc1cncc(-c2cc(C)c(O)c(C)c2)n1 | · | · | 76.4* | · | -3.5
N#Cc1ccc(C(=O)NCc2ccc3c(c2)CCN3C(=O)c2ccc(F)cc2)cc1 | -3.8 | 14.1 | 6.1 | -33.3* | ·
CCOC(=O)[C@]12CCC=C1N(Cc1cccc3ccccc13)C(=O)[C@H](CC(=O)N1CCSCC1)C2 | · | · | -8.1 | · | ?
COC1(OC)N=C(N)C2(C#N)C(c3cccc(Oc4ccccc4)c3)C12C#N (stereo not drawn) | 1.8 | 4.3 | 2.7 | -5.6 | -50.1*
SMILES | D1 PAM | D1 agonist | D3 ag | D1 antagonist | DRD3 antagonist
c1ccc(Cc2nnc3sc(-c4cccnc4)nn23)cc1 | 6.5 | 4.6 | -2.7 | -6.9 | -6.1
COc1cc(/C=N/NC(=O)C2COc3ccccc3O2)ccc1O (stereo not drawn) | 7.0 | 4.9 | -11.2 | -9.6 | -56.4*
COCCNc1nc(-c2cc(F)ccc2C)c2sc(-c3ccccc3)cc2n1 | · | · | -1.2 | · | -15.4
COc1cc(CN2CCC(Oc3cc(C(=O)NC4CC4)ccc3OC)CC2)cc(OC)c1 | -7.8 | 2.7 | -13.1 | -75.2* | 9.4
CC1(C(=O)Nc2cccc(Oc3ccccc3)c2)CCN1Cc1cccc2c1OCO2 (stereo not drawn) | · | · | 17.2 | · | 61.8
C1=CCC(CN2CCNCC2)CC1 (stereo not drawn) | -7.2 | 4.1 | 1.4 | 12.4 | -3.7
COc1ccc(S(=O)(=O)N2c3ccc(Cl)cc3[C@@](O)(c3ccccc3Cl)[C@H]2C(=O)N2CCC[C@@H]2C(N)=O)cc1OC | · | · | 4.2 | · | ·
CSc1ccc2c(c1)C(N1CCN(C)CC1)Cc1ccc(F)cc1S2 (stereo not drawn) | · | · | -18.3 | · | -95.3*
COc1ccccc1OCCCCN1CCC(C)CC1 | -4.0 | 1.1 | -46.4 | -12.1 | ?
Cc1ccn2c(CNCC3OCCc4ccccc43)c(C(=O)N3CCCCCC3)nc2c1 (stereo not drawn) | -4.7 | 0.1 | -12.7 | -6.7 | -80.9*
Oc1cc2ccccc2cc1-c1n[nH]c(=S)o1 | 1.4 | 1.5 | -1.6 | 3.9 | -50.0*
Cc1ccc(OCCCC(=O)NCc2ccco2)cc1 | -6.5 | 1.7 | 21.8 | 3.4 | -29.8
CC1c2[nH]c3ccccc3c2CCN1C(=O)Nc1ccccc1 (stereo not drawn) | -5.2 | 13.3 | -8.2 | -36.4* | 0.0
COc1ccc(C(=O)CN2C(=O)c3ccccc3S2(=O)=O)cc1 | -0.3 | 3.8 | 0.0 | -17.9 | 1.6
Cc1cn(CC2COC(C)(C)O2)c(=O)[nH]c1=O (stereo not drawn) | -3.4 | 3.3 | 2.0 | -30.4* | -1.6
CCC(CO)Oc1cc(NCc2ccccc2O)c2ncn(C(C)C)c2c1 (stereo not drawn) | · | · | 50.4* | · | 182.8
CCNC(=O)/C(=C\c1ccc2c(c1)OCO2)NC(=O)c1ccc(Br)cc1 | -4.3 | 1.0 | -1.5 | 10.7 | -12.6
COCCCNC(=O)c1cnn(-c2ccccc2Cl)c1C1CCN(C(=O)OC(C)(C)C)CC1 | 4.5 | 3.2 | -8.6 | 7.5 | ·
CN(C)CCC(=O)c1ccc2c(c1)OCO2 | -6.8 | 7.4 | -2.0 | -0.6 | -61.0*
Cc1cc(C)c(NC(=O)C2CCCN2C)c(C)c1 (stereo not drawn) | -10.1 | 2.0 | 10.9 | -35.1* | -11.4
Cc1cccc(N2CCN(S(=O)(=O)c3csc(C(N)=O)c3)CC2)c1C | -1.6 | 13.2 | -5.6 | -10.1 | ·
Cc1c(NC(=O)Cc2ccc(F)cc2)cccc1-c1nc2cccnc2s1 | -1.7 | 2.1 | -6.6 | -10.8 | ·
CCCN(CCC)Cc1cc2ccccc2c2c1COC2 | -7.2 | 0.1 | -13.1 | -2.9 | -64.2*
CC1=C(C(=O)OCCN(Cc2ccccc2)c2ccccc2)C(c2cccc([N+](=O)[O-])c2)C(P2(=O)OCC(C)(C)CO2)=C(C)N1 (stereo not drawn) | · | · | -24.5 | · | ·
COc1ccc(C(=O)Nc2cc(-c3ccccc3)nn2-c2ccccc2)cc1 | -1.2 | 5.3 | 2.9 | 11.3 | ·
O=C(NC1CC1)c1cc2c(s1)-c1ccccc1OC2 | -10.3 | 0.0 | 4.6 | -46.3* | ?
Nc1c(S(=O)(=O)c2cccc(Cl)c2)c2nc3ccccc3nc2n1/N=C/c1ccc(O)c(O)c1 | -4.9 | 0.6 | · | -33.9* | ·

High-throughput results (PubChem)
